Measurements as given in ChEMBL document CHEMBL1961873, “Compounds: GSK PKIS; Assays: Nanosyn kinase panel” (2012).

Key:
[1] = molecular target: Serine/threonine-protein kinase MARK2 (Homo sapiens) (UniProt Q7KZI7); details: at 1 µM
[2] = molecular target: PAS domain-containing serine/threonine-protein kinase (Homo sapiens) (UniProt Q96RG2); details: at 0.1 µM
[3] = molecular target: PAS domain-containing serine/threonine-protein kinase (Homo sapiens) (UniProt Q96RG2); details: at 1 µM
[4] = molecular target: Phosphorylase b kinase gamma catalytic chain, skeletal muscle/heart isoform (Homo sapiens) (UniProt Q16816); details: at 0.1 µM
[5] = molecular target: Phosphorylase b kinase gamma catalytic chain, skeletal muscle/heart isoform (Homo sapiens) (UniProt Q16816); details: at 1 µM
[6] = molecular target: T1, Phosphorylase b kinase gamma catalytic chain, liver/testis isoform (Homo sapiens) (UniProt P15735); details: at 0.1 µM
T1 sequence (whole entry): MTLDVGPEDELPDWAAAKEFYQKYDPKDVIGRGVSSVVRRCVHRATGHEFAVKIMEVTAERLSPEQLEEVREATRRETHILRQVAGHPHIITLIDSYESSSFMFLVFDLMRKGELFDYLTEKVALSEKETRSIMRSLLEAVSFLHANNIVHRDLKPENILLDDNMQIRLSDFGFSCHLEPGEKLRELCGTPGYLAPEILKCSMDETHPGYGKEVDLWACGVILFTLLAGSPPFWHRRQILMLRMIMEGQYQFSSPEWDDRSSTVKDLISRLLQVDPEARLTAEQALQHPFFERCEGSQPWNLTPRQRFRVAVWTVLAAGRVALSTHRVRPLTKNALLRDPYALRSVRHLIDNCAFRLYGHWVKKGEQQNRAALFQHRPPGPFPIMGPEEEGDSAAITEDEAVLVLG

[7] = molecular target: T1, Phosphorylase b kinase gamma catalytic chain, liver/testis isoform (Homo sapiens); details: at 1 µM
[8] = molecular target: Serine/threonine-protein kinase pim-1 (Homo sapiens) (UniProt P11309); details: at 0.1 µM
[9] = molecular target: Serine/threonine-protein kinase pim-1 (Homo sapiens) (UniProt P11309); details: at 1 µM
[10] = molecular target: Serine/threonine-protein kinase pim-2 (Homo sapiens) (UniProt Q9P1W9); details: at 0.1 µM
[11] = molecular target: Serine/threonine-protein kinase pim-2 (Homo sapiens) (UniProt Q9P1W9); details: at 1 µM
[12] = molecular target: Serine/threonine-protein kinase pim-3 (Homo sapiens) (UniProt Q86V86); details: at 0.1 µM
[13] = molecular target: Serine/threonine-protein kinase pim-3 (Homo sapiens) (UniProt Q86V86); details: at 1 µM
[14] = molecular target: T2, MAP kinase-activated protein kinase 5 (Homo sapiens) (UniProt Q8IW41); details: at 0.1 µM
T2 sequence (whole entry): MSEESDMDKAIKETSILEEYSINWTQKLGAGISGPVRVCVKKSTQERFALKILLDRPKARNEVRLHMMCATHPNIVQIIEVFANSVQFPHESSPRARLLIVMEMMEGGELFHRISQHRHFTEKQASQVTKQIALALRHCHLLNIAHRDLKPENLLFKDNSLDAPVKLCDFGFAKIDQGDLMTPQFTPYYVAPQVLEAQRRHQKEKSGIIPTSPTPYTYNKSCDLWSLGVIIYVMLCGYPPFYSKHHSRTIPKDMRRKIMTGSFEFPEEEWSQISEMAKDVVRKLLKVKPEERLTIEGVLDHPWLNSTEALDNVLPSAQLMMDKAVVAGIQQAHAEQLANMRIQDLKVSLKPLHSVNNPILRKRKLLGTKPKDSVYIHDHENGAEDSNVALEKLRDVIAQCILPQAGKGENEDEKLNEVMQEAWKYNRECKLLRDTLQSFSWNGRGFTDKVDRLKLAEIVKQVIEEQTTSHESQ

[15] = molecular target: T2, MAP kinase-activated protein kinase 5 (Homo sapiens); details: at 1 µM
[16] = molecular target: Serine/threonine-protein kinase SIK1 (Homo sapiens) (UniProt P57059); details: at 0.1 µM
[17] = molecular target: Serine/threonine-protein kinase SIK1 (Homo sapiens) (UniProt P57059); details: at 1 µM
[18] = molecular target: Serine/threonine-protein kinase SIK2 (Homo sapiens) (UniProt Q9H0K1); details: at 0.1 µM
[19] = molecular target: Serine/threonine-protein kinase SIK2 (Homo sapiens) (UniProt Q9H0K1); details: at 1 µM
[20] = molecular target: T3, Serine/threonine-protein kinase TBK1 (Homo sapiens) (UniProt Q9UHD2); details: at 0.1 µM;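 further: values are the mean TBK1 inhibition, taken from the GSK PKIS screening data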
T3 sequence (whole entry): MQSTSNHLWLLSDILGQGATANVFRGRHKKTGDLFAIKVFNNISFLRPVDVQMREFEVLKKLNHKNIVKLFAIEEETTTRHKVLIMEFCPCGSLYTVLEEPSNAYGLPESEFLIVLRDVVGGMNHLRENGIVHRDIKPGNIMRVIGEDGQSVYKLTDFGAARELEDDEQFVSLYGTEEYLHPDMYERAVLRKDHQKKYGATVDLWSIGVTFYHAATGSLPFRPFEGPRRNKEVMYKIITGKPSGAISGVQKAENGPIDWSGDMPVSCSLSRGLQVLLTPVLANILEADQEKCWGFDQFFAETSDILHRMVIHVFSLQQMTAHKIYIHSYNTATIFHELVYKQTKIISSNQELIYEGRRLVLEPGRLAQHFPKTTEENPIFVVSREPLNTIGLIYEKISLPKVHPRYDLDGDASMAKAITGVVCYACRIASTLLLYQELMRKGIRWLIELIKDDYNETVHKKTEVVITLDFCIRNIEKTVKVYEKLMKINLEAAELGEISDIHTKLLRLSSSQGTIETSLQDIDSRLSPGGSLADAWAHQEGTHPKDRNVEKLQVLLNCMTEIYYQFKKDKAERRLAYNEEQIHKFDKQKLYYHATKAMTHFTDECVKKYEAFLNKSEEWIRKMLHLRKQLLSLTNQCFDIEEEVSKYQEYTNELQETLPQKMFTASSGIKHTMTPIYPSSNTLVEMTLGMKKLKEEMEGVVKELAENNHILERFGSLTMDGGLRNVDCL

Sequence of Phosphorylase b kinase gamma catalytic chain, skeletal muscle/heart isoform (Homo sapiens) (Q16816 whole entry, looked up, canonical isoform): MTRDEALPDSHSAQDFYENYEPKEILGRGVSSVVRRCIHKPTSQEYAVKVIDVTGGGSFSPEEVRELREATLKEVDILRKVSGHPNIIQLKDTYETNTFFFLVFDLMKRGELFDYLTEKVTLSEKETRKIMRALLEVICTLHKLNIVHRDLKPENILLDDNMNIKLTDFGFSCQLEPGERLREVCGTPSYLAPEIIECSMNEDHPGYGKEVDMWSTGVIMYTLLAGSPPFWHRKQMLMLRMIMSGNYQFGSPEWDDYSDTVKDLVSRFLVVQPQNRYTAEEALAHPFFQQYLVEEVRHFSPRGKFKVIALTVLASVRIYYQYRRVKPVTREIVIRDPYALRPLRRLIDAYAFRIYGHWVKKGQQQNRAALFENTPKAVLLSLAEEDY
Sequence of PAS domain-containing serine/threonine-protein kinase (Homo sapiens) (Q96RG2 whole entry, the tested form may be a part, canonical isoform): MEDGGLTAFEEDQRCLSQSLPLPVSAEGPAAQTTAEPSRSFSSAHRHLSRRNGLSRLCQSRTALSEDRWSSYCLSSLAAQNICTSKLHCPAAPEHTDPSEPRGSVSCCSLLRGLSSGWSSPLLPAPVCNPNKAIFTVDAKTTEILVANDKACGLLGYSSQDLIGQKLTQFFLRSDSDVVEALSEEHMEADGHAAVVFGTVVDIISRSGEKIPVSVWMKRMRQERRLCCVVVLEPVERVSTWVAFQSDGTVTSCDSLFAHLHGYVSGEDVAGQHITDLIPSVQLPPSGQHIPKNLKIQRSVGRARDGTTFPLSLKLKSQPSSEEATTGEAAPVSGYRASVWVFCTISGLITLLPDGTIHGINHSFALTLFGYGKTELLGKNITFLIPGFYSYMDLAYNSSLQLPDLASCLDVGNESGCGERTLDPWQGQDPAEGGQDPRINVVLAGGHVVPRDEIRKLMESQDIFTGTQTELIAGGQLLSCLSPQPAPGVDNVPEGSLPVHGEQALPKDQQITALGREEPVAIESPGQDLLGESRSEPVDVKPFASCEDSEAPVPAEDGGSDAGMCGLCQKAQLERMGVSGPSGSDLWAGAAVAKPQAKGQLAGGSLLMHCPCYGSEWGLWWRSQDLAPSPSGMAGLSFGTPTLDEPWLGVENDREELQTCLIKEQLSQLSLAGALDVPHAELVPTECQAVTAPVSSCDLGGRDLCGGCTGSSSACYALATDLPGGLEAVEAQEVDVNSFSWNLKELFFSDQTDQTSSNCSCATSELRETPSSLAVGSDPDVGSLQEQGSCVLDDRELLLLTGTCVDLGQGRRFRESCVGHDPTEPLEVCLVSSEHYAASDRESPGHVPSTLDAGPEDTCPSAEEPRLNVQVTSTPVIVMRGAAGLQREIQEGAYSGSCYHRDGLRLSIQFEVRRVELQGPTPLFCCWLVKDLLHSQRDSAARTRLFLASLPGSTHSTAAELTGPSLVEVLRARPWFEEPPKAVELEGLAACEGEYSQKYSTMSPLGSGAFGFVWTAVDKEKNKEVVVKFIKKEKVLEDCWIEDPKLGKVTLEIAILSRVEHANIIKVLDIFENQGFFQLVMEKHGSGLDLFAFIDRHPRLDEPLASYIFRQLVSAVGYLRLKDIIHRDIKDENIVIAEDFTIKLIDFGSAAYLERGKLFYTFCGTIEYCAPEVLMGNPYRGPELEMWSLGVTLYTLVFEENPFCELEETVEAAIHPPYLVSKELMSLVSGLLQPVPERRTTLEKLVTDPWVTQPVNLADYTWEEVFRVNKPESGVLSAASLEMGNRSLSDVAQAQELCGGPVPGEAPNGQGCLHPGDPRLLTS
Sequence of Serine/threonine-protein kinase MARK2 (Homo sapiens) (Q7KZI7 whole entry, the tested form may be a part): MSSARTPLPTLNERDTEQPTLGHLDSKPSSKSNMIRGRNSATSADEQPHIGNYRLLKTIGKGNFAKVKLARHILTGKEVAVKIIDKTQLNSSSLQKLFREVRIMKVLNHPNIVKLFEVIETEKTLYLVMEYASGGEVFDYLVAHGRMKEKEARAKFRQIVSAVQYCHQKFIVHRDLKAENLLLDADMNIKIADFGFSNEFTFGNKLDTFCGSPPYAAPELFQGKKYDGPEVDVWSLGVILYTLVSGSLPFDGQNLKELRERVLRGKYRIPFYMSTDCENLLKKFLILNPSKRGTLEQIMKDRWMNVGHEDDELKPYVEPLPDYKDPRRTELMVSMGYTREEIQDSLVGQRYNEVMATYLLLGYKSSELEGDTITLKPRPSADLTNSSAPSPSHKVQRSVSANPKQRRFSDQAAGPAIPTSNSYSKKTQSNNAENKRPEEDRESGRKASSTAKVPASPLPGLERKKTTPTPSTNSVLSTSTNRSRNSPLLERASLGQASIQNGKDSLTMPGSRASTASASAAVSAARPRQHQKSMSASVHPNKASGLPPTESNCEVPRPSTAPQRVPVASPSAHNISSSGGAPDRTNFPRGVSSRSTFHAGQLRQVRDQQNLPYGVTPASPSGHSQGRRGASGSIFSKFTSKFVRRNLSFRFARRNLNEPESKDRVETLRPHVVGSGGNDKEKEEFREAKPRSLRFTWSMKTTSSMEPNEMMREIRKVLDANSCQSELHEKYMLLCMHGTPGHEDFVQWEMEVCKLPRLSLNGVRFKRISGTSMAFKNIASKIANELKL
Sequence of Serine/threonine-protein kinase SIK1 (Homo sapiens) (P57059 whole entry): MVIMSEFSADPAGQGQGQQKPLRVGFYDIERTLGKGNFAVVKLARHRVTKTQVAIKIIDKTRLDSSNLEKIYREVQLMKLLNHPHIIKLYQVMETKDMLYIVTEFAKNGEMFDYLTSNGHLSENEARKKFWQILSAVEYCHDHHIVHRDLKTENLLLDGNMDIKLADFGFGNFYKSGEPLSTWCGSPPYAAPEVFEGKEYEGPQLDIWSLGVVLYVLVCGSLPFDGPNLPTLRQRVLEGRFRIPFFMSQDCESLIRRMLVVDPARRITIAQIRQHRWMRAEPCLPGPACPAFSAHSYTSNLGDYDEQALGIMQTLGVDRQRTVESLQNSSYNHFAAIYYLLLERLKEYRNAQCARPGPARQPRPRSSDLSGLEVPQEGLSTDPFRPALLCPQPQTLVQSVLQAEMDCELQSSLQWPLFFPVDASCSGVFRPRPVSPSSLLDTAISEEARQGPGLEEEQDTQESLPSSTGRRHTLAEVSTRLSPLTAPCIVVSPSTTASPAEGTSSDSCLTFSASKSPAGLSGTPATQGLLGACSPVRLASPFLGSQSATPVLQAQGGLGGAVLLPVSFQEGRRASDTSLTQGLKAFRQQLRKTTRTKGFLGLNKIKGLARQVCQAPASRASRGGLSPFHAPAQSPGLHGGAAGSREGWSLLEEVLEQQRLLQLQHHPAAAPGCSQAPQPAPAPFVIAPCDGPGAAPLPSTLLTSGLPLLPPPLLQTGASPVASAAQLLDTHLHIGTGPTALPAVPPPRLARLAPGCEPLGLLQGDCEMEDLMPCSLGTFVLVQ
Sequence of Serine/threonine-protein kinase pim-1 (Homo sapiens) (P11309 whole entry, looked up): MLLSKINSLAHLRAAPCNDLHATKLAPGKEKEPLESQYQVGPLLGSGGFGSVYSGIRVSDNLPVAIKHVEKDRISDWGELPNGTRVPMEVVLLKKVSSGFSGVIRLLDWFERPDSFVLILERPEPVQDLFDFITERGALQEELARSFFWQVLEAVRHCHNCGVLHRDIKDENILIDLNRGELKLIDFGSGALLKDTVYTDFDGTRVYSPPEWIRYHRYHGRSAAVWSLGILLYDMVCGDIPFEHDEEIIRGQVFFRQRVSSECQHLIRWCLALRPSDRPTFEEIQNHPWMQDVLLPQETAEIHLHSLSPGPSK
Sequence of Serine/threonine-protein kinase SIK2 (Homo sapiens) (Q9H0K1 whole entry, looked up): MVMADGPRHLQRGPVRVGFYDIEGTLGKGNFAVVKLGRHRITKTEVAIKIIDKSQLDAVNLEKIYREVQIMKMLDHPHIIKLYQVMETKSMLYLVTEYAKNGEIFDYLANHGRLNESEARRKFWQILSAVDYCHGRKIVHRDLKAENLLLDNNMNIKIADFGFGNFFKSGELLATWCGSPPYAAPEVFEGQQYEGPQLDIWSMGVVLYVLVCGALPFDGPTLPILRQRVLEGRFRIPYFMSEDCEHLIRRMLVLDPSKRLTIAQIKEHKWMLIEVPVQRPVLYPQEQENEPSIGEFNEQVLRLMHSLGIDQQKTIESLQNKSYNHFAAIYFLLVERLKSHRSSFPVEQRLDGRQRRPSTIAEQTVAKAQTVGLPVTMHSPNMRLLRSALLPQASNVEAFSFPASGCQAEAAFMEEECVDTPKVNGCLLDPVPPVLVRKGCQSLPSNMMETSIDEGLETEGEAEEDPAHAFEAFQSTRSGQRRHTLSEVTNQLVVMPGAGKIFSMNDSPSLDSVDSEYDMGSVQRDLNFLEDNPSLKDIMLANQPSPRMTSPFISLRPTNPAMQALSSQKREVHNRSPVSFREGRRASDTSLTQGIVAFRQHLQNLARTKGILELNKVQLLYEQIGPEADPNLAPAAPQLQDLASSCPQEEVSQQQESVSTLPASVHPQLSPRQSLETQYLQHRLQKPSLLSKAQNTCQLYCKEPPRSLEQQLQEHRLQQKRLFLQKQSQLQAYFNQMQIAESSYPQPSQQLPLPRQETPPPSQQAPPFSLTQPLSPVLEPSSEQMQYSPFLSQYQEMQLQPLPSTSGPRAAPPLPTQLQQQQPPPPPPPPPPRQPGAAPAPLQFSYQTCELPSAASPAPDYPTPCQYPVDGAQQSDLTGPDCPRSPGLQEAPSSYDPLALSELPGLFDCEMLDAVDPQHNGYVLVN

Row | Structure (SMILES) | inhibition [1] | inhibition [2] | inhibition [3] | inhibition [4] | inhibition [5] | inhibition [6] | inhibition [7] | inhibition [8] | inhibition [9] | inhibition [10] | inhibition [11] | inhibition [12] | inhibition [13] | inhibition [14] | inhibition [15] | inhibition [16] | inhibition [17] | inhibition [18] | inhibition [19] | inhibition [20]
1 | c1ccc(Cc2nc3ccc(Nc4ncnc5ccccc45)cc3[nH]2)cc1 | 2.19% | 0.03% | 0.27% | 2.35% | 4.75% | 3.39% | 4.89% | 0.17% | 0.7% | -0.72% | 0.02% | 0.69% | 3.67% | 1.42% | 1.52% | 3.13% | 5.43% | 2.47% | 7.91% | 3.57%
2 | Oc1cccc(-c2nc(-c3ccccc3)[nH]c2-c2ccncc2)c1 | 0.43% | 0.7% | 0.32% | 4.05% | 3.93% | 5.23% | 4.95% | 0.8% | 2.57% | -0.34% | 0.33% | -1.73% | 1.72% | 1.55% | 1.19% | 8.44% | 11.6% | 4.34% | 10.2% | 1.64%
3 | NS(=O)(=O)c1cccc(Nc2cc(-c3ccc(F)cc3)n[nH]2)c1 | 9.04% | 0.67% | 2.88% | 2.8% | 14.5% | 4.37% | 8.84% | 1.38% | 1.68% | 0.15% | 1.85% | 2.44% | 5.79% | 1.15% | 2.81% | 7.9% | 33.8% | 11.7% | 37.9% | 2.64%
4 | COc1cc(/C=N/Nc2ncnc3c2cnn3C(C)C)ccc1O | 1.32% | -0.76% | -1.33% | 2.28% | 5.02% | -0.14% | 1.57% | 0.52% | 2.04% | 0.9% | 4.35% | 1.2% | 7.74% | 0.1% | 0.02% | 2.84% | 14.5% | 2.78% | 23.1% | 2.37%
5 | Cc1ccc2c(c1)/C(=N/Nc1ccc(S(N)(=O)=O)cc1)C(=O)N2 | 4.44% | 0.38% | 0.32% | 1.32% | 11% | 1.11% | 0.07% | 0.77% | 0.99% | 0.28% | 1.85% | -0.58% | -0.92% | 0.02% | -2.03% | 1.14% | 1.4% | -5.87% | 10.4% | -2.1%
6 | COc1ccc(-c2nn3ncccc3c2-c2ccnc(Nc3cccc(C(F)(F)F)c3)n2)cc1 | 1.37% | 0.84% | 0.1% | 3.78% | 4.58% | 4.42% | 4.66% | 0.05% | 0.66% | 0.02% | 0.24% | -0.01% | 0.75% | 1.02% | 1.07% | 7.99% | 2.26% | 4.76% | 8.4% | 0.76%
7 | NS(=O)(=O)c1ccc(-c2cc3ccncc3cc2OCc2ccccc2)cc1 | -0.56% | -0.27% | 0.09% | 3.43% | 8.39% | 5.17% | 5.11% | 0.14% | 0.86% | -0.34% | -1.33% | -0.2% | 1.38% | 0.82% | 1.86% | 4.35% | 10.3% | 6.46% | 4.1% | 5.88%
8 | ON=C1CCc2cc(-c3nc(C4CCNCC4)[nH]c3-c3ccncc3)ccc21 | 2.57% | 0.03% | -0.46% | 0% | 1.5% | 0.29% | -2.23% | 1% | 0.9% | 0.25% | 2.02% | -0.74% | -1.33% | -0.32% | -1.28% | -0.24% | 0.92% | -6.05% | 3.25% | 0.4%
9 | O=C(Nc1ccc(Oc2ccc3[nH]c(NC(=O)c4ccco4)nc3c2)cc1)Nc1cc(C(F)(F)F)ccc1F | 0.83% | 0.28% | 0.06% | 0.41% | 8.29% | 0.46% | -0.56% | 0.14% | 1.19% | -3.36% | -3.75% | 0.09% | 0.78% | -0.29% | -0.75% | 4.18% | 4.41% | -4.88% | 0.5% | 0.65%
10 | NS(=O)(=O)c1cccc(-c2cc3ccncc3cc2OCc2ccccc2)c1 | 4.78% | 0.61% | -0.76% | 4.05% | 7.24% | 4.91% | 3.55% | 1.01% | 0.91% | 0.27% | 0.25% | -1.15% | -3.18% | 1.74% | 0.61% | 0.44% | 5.64% | 1.16% | 3.39% | 2.28%
11 | CS(=O)(=O)CCNCc1nc(-c2ccc3ncnc(Nc4ccc(OCc5cccc(C(F)(F)F)c5)cc4)c3c2)cs1 | 1.07% | 0.16% | -0.13% | 0.25% | 3.14% | 2.6% | 2.29% | 0.49% | -0.28% | -0.54% | -0.33% | -0.43% | 0.97% | 1.44% | -0.14% | 4.28% | 0.42% | 1.04% | 2.49% | 2.22%
12 | CCn1c(-c2nonc2N)nc2c(C#CC(C)(C)O)nc(OCCNC)cc21 | 10.6% | -1.05% | 0.6% | 1.42% | 4.25% | 3.52% | 4.33% | 1.82% | 4.29% | -0.54% | 1.04% | 0.16% | 3.51% | 1.21% | 1.03% | 6.97% | 10.6% | 3.14% | 9.54% | 3.53%
13 | N#Cc1cccc(Nc2nccc(-c3cnn4ncccc34)n2)c1 | 9.5% | 0.25% | 0.01% | 15.8% | 58.3% | 7.04% | 22.2% | 1.44% | 12.4% | 0.59% | 7.85% | 4.41% | 34% | 1.48% | 4.15% | 8.01% | 15.1% | 4.44% | 11.9% | 1.58%
